Records with an inconclusive call do not appear. Active and inactive are the calls of the source. Unless noted, calls come from the whole dose curve.
Assays:
[1] = biological target: Nuclear receptor subfamily 1 group I member 3 (Homo sapiens) (UniProt Q14994); assay: qHTS assay to identify small molecule agonists of the constitutive androstane receptor (CAR) signaling pathway (AID 1224839; active = well fitted activation curve with a large enough effect in the repeat runs;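 note: HepG2 cells stably carrying human CAR and a CYP2B6 luciferase reporter; series mostly up to about 92 µM; nearly all actives have a fitted effect of over 15% in size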)
Outline: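 Compounds tested at 15 concentrations on HepG2 cells stably harbouring hCAR and CYP2B6-2.2kb reporter constructs, co-treated with PK11195 (0.75 uM final), 24 h at 37 C; luminescent reporter signal quantified.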

[2] = qHTS assay to identify small molecule antagonists of the estrogen related receptor signaling pathway with the pleiotropic PPARgamma coactivator (PGC) from Tox21 10K library - cell viability counter screen (AID 1224840; active = well fitted cell-killing curve with a large enough effect in the repeat runs, not every such curve was filed as active; note: nearly all actives have a fitted effect of over 40% in size)
Outline: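 Compounds in DMSO, alongside positive and negative controls, were pinned onto PGC/ERR cells (2,000 per well). Exposure lasted 17.5 hours at 37 C, followed by a 30-minute CellTiter-Fluor incubation and fluorescence reading.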

[3] = biological target: Thyrotropin receptor (Homo sapiens) (UniProt P16473); assay: qHTS assay to identify small molecule agonists of the thyroid stimulating hormone receptor (TSHR) signaling pathway (AID 1224843); note: nearly all actives have a fitted effect of over 45% in size
Outline: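 HEK293 cells stably bearing the thyrotropin receptor were plated at 800 cells/well and challenged with compound (30 min, RT). Accumulated cAMP was quantified via cAMP-d2 competing for cryptate-tagged antibody.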

[4] = qHTS assay to identify small molecule agonists of the hypoxia (HIF-1) signaling pathway - cell viability counter screen (AID 1224844); note: nearly all actives have a fitted effect of over 50% in size
Outline: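 Luminescent ATP content (CellTiter-Glo, 30 min, room temperature) served as the viability measure in HRE-bla ME-180 cells exposed to compounds for 17 hrs in low-serum medium (0.5% dialyzed FBS).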

[5] = qHTS assay to identify small molecule agonists of H2AX (AID 1224845; active = well fitted activation curve with a large enough effect in the signal ratio in the repeat runs, not every such curve was filed as active; the % refers to the signal ratio)
Outline: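 Phospho-H2AX Ser139 measured by HTRF (ex 320 nm; em 665 and 620 nm) after 24 hr antibody incubation. Compounds, 15 concentrations, 0.76% DMSO, were applied to CHO-K1 cells for 3hr at 37C before lysis.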

[6] = qHTS assay to identify small molecule agonists of the hypoxia (HIF-1) signaling pathway (AID 1224846; active = well fitted activation curve with a large enough effect in the signal ratio in the repeat runs, not every such curve was filed as active; the % refers to the signal ratio)
Outline: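 Measured by blue/green FRET after loading CCF4-AM: beta-lactamase expressed from a hypoxia response element in ME-180 cells. Test agents were delivered in DMSO and left 17 hrs; cells had been plated 5 hrs earlier in low-serum (0.5% dialyzed FBS) medium.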

[7] = qHTS assay to identify small molecule agonists of H2AX - cell viability counter screen (AID 1224847); note: top concentration of the series differs between compounds; nearly all actives have a fitted effect of over 30% in size
Outline: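 Compounds tested at 15 concentrations were incubated 3 hr at 37C with wild-type CHO-K1 cells; cellular ATP-based luminescence (CellTiter-Glo) indicated viability.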

Measured: Potency

Sequence of Thyrotropin receptor (Homo sapiens) (P16473 whole entry, looked up): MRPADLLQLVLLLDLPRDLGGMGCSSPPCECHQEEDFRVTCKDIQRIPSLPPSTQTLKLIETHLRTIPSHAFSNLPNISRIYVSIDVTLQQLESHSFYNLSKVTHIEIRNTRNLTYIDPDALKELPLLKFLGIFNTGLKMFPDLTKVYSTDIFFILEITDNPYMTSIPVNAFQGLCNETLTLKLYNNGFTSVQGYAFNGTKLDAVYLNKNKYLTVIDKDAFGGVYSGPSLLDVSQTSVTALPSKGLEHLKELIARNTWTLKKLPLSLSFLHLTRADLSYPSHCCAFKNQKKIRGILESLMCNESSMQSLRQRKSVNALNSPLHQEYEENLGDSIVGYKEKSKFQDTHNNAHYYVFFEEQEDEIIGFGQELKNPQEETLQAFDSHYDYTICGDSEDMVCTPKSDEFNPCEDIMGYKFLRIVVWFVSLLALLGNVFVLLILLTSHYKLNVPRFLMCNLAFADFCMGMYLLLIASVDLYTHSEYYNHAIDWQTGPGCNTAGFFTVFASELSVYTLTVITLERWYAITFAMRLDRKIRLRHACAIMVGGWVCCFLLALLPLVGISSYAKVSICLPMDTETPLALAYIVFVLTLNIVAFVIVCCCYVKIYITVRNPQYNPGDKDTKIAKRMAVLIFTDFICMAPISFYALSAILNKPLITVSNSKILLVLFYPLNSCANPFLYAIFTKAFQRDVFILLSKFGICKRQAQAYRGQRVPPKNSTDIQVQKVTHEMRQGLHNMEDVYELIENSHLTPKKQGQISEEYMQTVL
Sequence of Nuclear receptor subfamily 1 group I member 3 (Homo sapiens) (Q14994 whole entry, looked up): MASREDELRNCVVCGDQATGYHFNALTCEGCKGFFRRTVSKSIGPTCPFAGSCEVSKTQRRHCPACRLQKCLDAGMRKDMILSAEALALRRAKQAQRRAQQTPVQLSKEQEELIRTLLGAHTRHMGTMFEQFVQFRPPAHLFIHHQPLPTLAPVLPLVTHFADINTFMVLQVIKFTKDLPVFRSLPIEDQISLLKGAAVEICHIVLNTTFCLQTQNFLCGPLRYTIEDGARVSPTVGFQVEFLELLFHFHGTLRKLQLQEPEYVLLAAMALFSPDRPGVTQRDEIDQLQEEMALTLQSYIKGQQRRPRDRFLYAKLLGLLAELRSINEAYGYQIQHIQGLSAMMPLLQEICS

O/N=C/C=N/O
inactive: all assays above

CC(=O)O[Si](C)(OC(C)=O)OC(C)=O
inactive: all assays above

CCCCCC(C)O (configuration not stated)
inactive: all assays above

O=C1NC(c2ccccc2)(c2ccccc2)C(=O)N1COP(=O)(O)O
inactive: all assays above

CCc1occc(=O)c1O
inactive: all assays above

O=C(O)CONC(=O)c1ccccc1
inactive: all assays above

COS(=O)(=O)O
inactive: all assays above

Cn1c(=O)c2[nH]c(Br)nc2n(C)c1=O
inactive: all assays above

CCN(CC)CCN
inactive: all assays above

CC(=O)OC(C)=O
inactive: all assays above

CN(C)C(C)(C)CO
inactive: all assays above

C/C(=C1\CCOC(=O)S1)N(C=O)Cc1cnc(C)nc1N
inactive: all assays above

C#CCN[C@@H]1CCc2ccccc21
inactive: all assays above

CC(=O)C(C)O (configuration not stated)
inactive: all assays above

CCOc1cccc(N)c1
inactive: all assays above

CC(C)=CCC/C(C)=C/COC=O
inactive: all assays above

CCCCOC(=O)C(C)O (configuration not stated)
inactive: all assays above

CC(=O)Nc1ccc(OC(=O)c2ccccc2OC(C)=O)cc1
inactive: all assays above

CC(=O)CCc1ccc(OC(C)=O)cc1
inactive: all assays above

C[C@@H](O)C(=O)O
inactive: all assays above

C=CCN1C[C@H](C(=O)N(CCCN(C)C)C(=O)NCC)C[C@@H]2c3cccc4[nH]cc(c34)C[C@H]21
inactive: all assays above

C=CCCCCCCCCC(=O)OCCCC
inactive: all assays above

COP(=O)(O)OP(=O)(O)OC
inactive: all assays above

CC(C)CCOC(=O)c1ccccc1
inactive: all assays above

CC12CCC(C1)C(C)(C)C2O (configuration not stated)
inactive: all assays above

O=C(O)CSCC(=O)NC1CCSC1=O (configuration not stated)
inactive: all assays above

CCCCCCCCCOC(=O)CCCCC(=O)OCCCCCCC
inactive: all assays above

CCCSSCCC
inactive: all assays above

CC(=O)OCC(=O)Nc1cc(C#N)cc(NC(=O)COC(C)=O)c1Cl
inactive: all assays above

COC(=O)CCCCC(=O)O
inactive: all assays above

O=C1OCCO1
inactive: all assays above

From PubChem BioAssay (Tox21)
